In PubChem BioAssay AID488969 (Vanderbilt High Throughput Screening Facility, 2010):
In all, about 110,000 compounds were measured (“z-score”: median about -0.1, highest 2% from about 2 on). This is one part of a sample in which the highest values are shown more often than they occur. Active and inactive are the calls of the source.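 Rule for the calls: active = z-score in the third read window above 3 or below -3; inactive = the rest.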

What follows are molecules tested against Metabotropic glutamate receptor 8 (Rattus norvegicus) (UniProt P70579) (assay: mGluR8 Gi/Go-coupled signaling modulation – cell-based, rat, thallium flux, HTS, primary screen (AID 488969)). Details: HEK293 rat mGluR8, GIRK (G protein-gated inwardly rectifying potassium channel) thallium flux, FluoZin2; at 10 µM; stronger effect = higher value; submaximal glutamate (EC20) added with thallium.
Metabotropic glutamate receptor 8 (Rattus norvegicus), sequence (P70579 whole entry, looked up): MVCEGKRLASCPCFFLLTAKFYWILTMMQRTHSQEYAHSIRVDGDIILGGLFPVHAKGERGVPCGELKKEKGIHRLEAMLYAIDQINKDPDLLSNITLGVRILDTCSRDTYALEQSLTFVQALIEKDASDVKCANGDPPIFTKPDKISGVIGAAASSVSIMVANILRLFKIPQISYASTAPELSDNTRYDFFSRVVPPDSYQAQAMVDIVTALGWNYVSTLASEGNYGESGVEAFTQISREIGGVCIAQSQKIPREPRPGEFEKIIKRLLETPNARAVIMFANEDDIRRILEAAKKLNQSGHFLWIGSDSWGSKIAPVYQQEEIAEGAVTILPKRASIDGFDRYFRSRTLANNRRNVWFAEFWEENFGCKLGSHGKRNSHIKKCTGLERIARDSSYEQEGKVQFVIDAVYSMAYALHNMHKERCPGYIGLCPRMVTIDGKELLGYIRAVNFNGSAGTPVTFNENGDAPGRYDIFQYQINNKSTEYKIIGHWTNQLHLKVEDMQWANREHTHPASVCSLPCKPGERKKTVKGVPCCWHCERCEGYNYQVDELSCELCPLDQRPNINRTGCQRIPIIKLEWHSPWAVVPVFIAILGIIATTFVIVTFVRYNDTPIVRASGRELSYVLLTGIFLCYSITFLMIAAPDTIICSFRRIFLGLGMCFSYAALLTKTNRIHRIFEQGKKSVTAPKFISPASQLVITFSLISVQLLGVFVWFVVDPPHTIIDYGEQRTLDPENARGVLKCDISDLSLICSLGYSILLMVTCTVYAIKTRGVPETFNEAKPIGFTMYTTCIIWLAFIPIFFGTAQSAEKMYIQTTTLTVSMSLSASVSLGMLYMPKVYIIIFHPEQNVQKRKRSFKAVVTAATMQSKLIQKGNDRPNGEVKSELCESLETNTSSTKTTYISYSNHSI
Molecule CN1CCC(=NNC(=O)C(=O)NC2CCCC2)CC1 has a z-score of -0.0552. O=C(NCc1cccs1)c1cc2c(s1)-c1ccccc1OC2 was tested, and the z-score was -0.399. With COc1ccc(-c2nnc(-c3ccc(OCC(C)C)cc3)o2)cc1 the z-score was 0.807. Molecule CC(C)COP(=O)(c1ccc(N(C)C)cc1)C(O)c1ccncc1 (stereo unspecified) has a z-score of -0.817. Work on NS(=O)(=O)c1ccc(CCNC(=S)Nc2ccccc2)cc1 yielded a z-score of -0.217. For COc1cc(NC(=O)Cn2nnc(-c3ccncc3)n2)cc(OC)c1, the z-score was 0.284. C/C(Cn1cnc([N+](=O)[O-])n1)=N\NC(=O)c1ccc(Br)cc1 was tested, and the z-score was -0.261. In the case of O=C(c1ccc(CNc2c(NC3CCCCC3)c(=O)c2=O)cc1)N1CCc2ccccc21, the z-score is reported as -0.164. Molecule Cc1cnc(NC(=O)CSc2nc3ccccc3c(=O)[nH]2)s1 has a z-score of 2.14. CCn1c(=N)n(CCOc2ccc(OC)cc2)c2ccccc21 was tested, and the z-score was -0.158. In the case of COc1cc(Nc2nc3ccccc3n3nnnc23)cc(OC)c1OC, the z-score is reported as -0.0435. O=C(Cc1c(F)cccc1Cl)N1CCCC1 gave a z-score of 0.183. O=C1CN(c2ccccc2Cl)C(=O)CN1c1ccccc1Cl gave a z-score of 0.348. CN1CCN(C(=O)CN(c2cc(C(F)(F)F)ccc2Cl)S(C)(=O)=O)CC1 showed a z-score of 2.63. CN(C)S(=O)(=O)N1CCN(C(=O)N2CCCCCC2)CC1 gave a z-score of -0.197. CC(=O)/C(=N\Nc1ccc(Cl)cc1Cl)Sc1cccc2cccnc12 gave a z-score of 2.29. For O=S(=O)(NC1CC1)c1ccc(S(=O)(=O)N(Cc2ccccn2)C2CCCC2)cc1, the z-score was -0.114. CCOC(=O)C1C(=O)CC(C)(O)C(C(=O)OCC)C1c1ccc(OC)cc1 (stereo unspecified) was tested, and the z-score was -0.0838. For CCCNC(=O)COC(=O)c1cc(SC)ccc1Cl, the z-score was 0.561. With COc1cccc(OC)c1NC(=O)CN1CCC(NC(=O)c2cccc(F)c2)CC1 the z-score was -0.0108. In the case of CC(=O)c1nc(N2C(=O)CC(Cc3cc(C)cc(C)c3)C2=O)sc1C (stereo unspecified), the z-score is reported as 2.19. For N#CC(c1ccccc1)c1ccc2c(C(F)(F)F)cc(C(F)(F)F)nc2n1 (stereo unspecified), the z-score was 0.135. With CCC(Sc1ncnc2sc(C)c(C)c12)C(=O)OC (stereo unspecified) the z-score was -0.469. In the case of CCOC(=O)c1nnn(CC(=O)Nc2ccccc2OC)c1C(=O)OCC, the z-score is reported as -0.326. For COC(=O)c1c(NS(=O)(=O)c2ccc(C)cc2)sc2c1CCC(C)C2 (stereo unspecified), the z-score was 7.28 (active). With Cc1sc2ncnc(SCC(=O)N3CCCC3=O)c2c1C the z-score was 2.71. In the case of O=c1c2ccc(Cl)cc2[nH]c(=S)n1Cc1cccnc1, the z-score is reported as 2.08. With O=C(NC(=S)Nc1ccc(Cl)cn1)C(c1ccccc1)c1ccccc1 the z-score was 0.284. CN=c1scc(-c2cccs2)n1/N=C/c1ccc(O)c(O)c1O was tested, and the z-score was 3.01 (active). Molecule COC(=O)Cc1ccc(NC(=O)c2cccs2)cc1 has a z-score of 0.153. Cc1ccc(S(=O)(=O)N2CCOCC2)cc1NC(=O)COC(=O)CSc1ccc(Br)cc1C gave a z-score of -0.132. With C=CCn1c(Cc2csc(N)n2)nnc1SCC(=O)Nc1ccc(C(=O)OCC)cc1 the z-score was -2.2. In the case of CCCN1C/C(=C/c2ccc3c(c2)OCO3)C(=O)/C(=C/c2ccc3c(c2)OCO3)C1, the z-score is reported as -0.565. With CC(C)NS(=O)(=O)c1ccc(CCC(=O)Nc2ccc3c(c2)OCO3)cc1 the z-score was -0.224. With O=C(N/N=C\c1cn[nH]c1-c1ccccc1)c1cccnc1 the z-score was 0.0508. In the case of CCOC(=O)c1ccc(NC(=S)NC(=O)COc2ccccc2)cc1, the z-score is reported as 3.05 (active). In the case of CC(CCc1ccccc1)NC(=O)C(=O)Nc1ccccc1 (stereo unspecified), the z-score is reported as -0.109. CCCCS(=O)CC(CS(=O)CCCC)OC(=O)c1ccccc1 (stereo unspecified) gave a z-score of 0.895. In the case of O=C(CN1C(=O)c2cccc3cccc1c23)NCc1ccc2c(c1)OCO2, the z-score is reported as -0.178. For O=C(Nc1cccc(F)c1)c1ccccc1-c1ccccc1, the z-score was -0.369. C=CCNC(=O)NC(=O)CSc1nc2cc([N+](=O)[O-])ccc2n1-c1cccc(C(F)(F)F)c1 was tested, and the z-score was 2.75. Molecule COc1ccccc1NC(=O)c1ccc(S(=O)(=O)N2CCOCC2)cc1 has a z-score of 0.986. COc1ccccc1-n1c(CCn2nc(C)c(Br)c2C)n[nH]c1=S was tested, and the z-score was -0.472. O=C(Nc1ccc(Br)cc1F)C1CCCO1 (stereo unspecified) was tested, and the z-score was -0.0425. With CC1CC(C)CN(c2ncnc3c2cnn3Cc2ccc(Cl)cc2)C1 (stereo unspecified) the z-score was -0.714. For Cc1cc(Cl)ccc1NC(=S)NCC(C)C, the z-score was -0.0377. CCN(CC)S(=O)(=O)c1ccc(NC(=O)C2CCCO2)cc1 (stereo unspecified) was tested, and the z-score was -0.205. Molecule CCOC(=O)c1oc2ccc(OC)cc2c1NC(=O)CN1CCN(C)CC1 has a z-score of 0.148. CC1=NN(C(=S)Nc2ccccc2)C(c2ccccc2)C1 (stereo unspecified) gave a z-score of 0.129. Molecule O=S(=O)(NCc1ccccn1)c1ccccc1 has a z-score of -0.362. CC(C)NC(=O)CSCc1c(Cl)cccc1Cl showed a z-score of -0.342. Molecule Cc1nn2c(NCCCN3CCOCC3)c3c(nc2c1-c1ccccc1)CCC3 has a z-score of -0.0116. CCOC(=O)c1c(-c2ccc(C)cc2)csc1NC(=S)NC(=O)c1ccccc1 was tested, and the z-score was 0.153. With O=C(Cc1ccc(Cl)cc1)Nc1ccc(N2CCN(C(=O)c3ccco3)CC2)c(Cl)c1 the z-score was 2.13. COc1ccc(CNC(=O)CSCc2cnn(-c3ccccc3)c2-n2cccc2)cc1 gave a z-score of 0.0302. With O=C(NC(=S)Nc1nc2c(s1)CSc1ccccc1-2)c1ccccc1 the z-score was 0.384. Work on COc1ccc(CC(=O)N(c2ccccc2)c2nc(C)cs2)cc1 yielded a z-score of -0.721. Molecule CC(NC(=O)Cc1ccc(-c2ccccc2)cc1)c1ccccc1 (stereo unspecified) has a z-score of -0.225. With O=c1[nH]c(SCCOc2ccccc2)nc2ccccc12 the z-score was -0.359. COc1ccc2cc(S(=O)(=O)NCCCN3CCOCC3)ccc2c1 was tested, and the z-score was -0.0146. CCOC(=O)Nc1nc(C)c(C(=O)N(C)C)s1 gave a z-score of -0.0609. Work on COc1ccc(C(C[N+](=O)[O-])c2c(-c3ccccc3)cc3ccccn23)cc1 (stereo unspecified) yielded a z-score of 0.715. Molecule Cc1ccccc1NC(=O)/C(C#N)=C\c1cccnc1 has a z-score of -0.183. Work on COc1ccc2occ(C(=O)c3cccs3)c2c1 yielded a z-score of 0.191. Molecule CCNc1nc(NCC)nc(C(=O)Nc2ccccc2)n1 has a z-score of -0.0479. With Cc1cc2nc(C)n(CCCNC(=O)Nc3cccc4ccccc34)c2cc1C the z-score was -0.0533. Cc1ccccc1C(=O)NC(=S)NCCc1ccccc1 was tested, and the z-score was 6.68 (active). Cc1ccc(CNC(=O)c2cc3c(C)nc4ccccc4c3o2)cc1 gave a z-score of 0.19. Molecule COC(=O)c1ccc(C(=O)NC(=S)Nc2nc3c(s2)CC(C)CC3)cc1 (stereo unspecified) has a z-score of 0.17. In the case of Cc1ccc(NC2=C(Cl)C(=O)OC2NC(=O)c2ccccc2)cc1 (stereo unspecified), the z-score is reported as -0.201. Work on Cc1cc(NC(=O)c2cnc3ccccn3c2=O)no1 yielded a z-score of -0.108. For O=C(NC(=S)NCCN1CCOCC1)c1ccc(F)cc1, the z-score was -0.084. O=C(O)/C=C/c1cn(-c2ncc(C(F)(F)F)cc2Cl)c2ccccc12 was tested, and the z-score was -0.0759. Cc1ccc(-n2c(-c3ccccc3)n[nH]c2=S)cc1 gave a z-score of 0.357. C=CCSc1nnc(Cc2cc(=O)[nH]c(=O)[nH]2)n1-c1cc(C)ccc1C showed a z-score of -0.111. CCCCn1c(=O)c(C(=O)c2ccccc2)nc2ccccc21 gave a z-score of -0.617. Molecule CC1=C(C(=O)OC(C)C)C(c2cccs2)C(C(=O)OC(C)C)=C(C)N1 has a z-score of -0.281. In the case of CC(C)CC(C(=O)Nc1oc(-c2ccccc2)c(-c2ccccc2)c1C#N)N1C(=O)c2ccccc2C1=O (stereo unspecified), the z-score is reported as -0.151. With COc1ccc(CNC(=O)CSCc2ccccc2Cl)cc1 the z-score was 4.96 (active). CC1CCN(C(=O)Cn2c(=O)n(Cc3ccc4c(c3)OCO4)c(=O)c3ccccc32)CC1 showed a z-score of -1.65. Molecule O=C(c1ccccc1Cl)N1CCc2ccccc2C1 has a z-score of -1.42. In the case of NC(=O)C1CCCN(S(=O)(=O)c2ccccc2)C1 (stereo unspecified), the z-score is reported as -0.127. With CCc1ccc(NC(=O)CCn2ccnc2C)cc1 the z-score was 0.306. Cc1ccccc1N1CCN(C(=O)CCN2C(=O)c3ccccc3C2=O)CC1 showed a z-score of -0.36. Molecule C=CCNC(=S)Nc1ccc2nc(C)c(C)nc2c1 has a z-score of 0.0978. CCCC1COC(Cn2cncn2)(c2ccc(C)cc2)O1 (stereo unspecified) was tested, and the z-score was 10.6 (active). Work on CSc1ccccc1NC(=O)Nc1ccc(F)c(Cl)c1 yielded a z-score of -0.197. For CN(C)CCCNS(=O)(=O)c1ccc(N2CCC(c3ccc(Cl)cc3)=N2)cc1, the z-score was 2.59. Work on Cc1cc(C)nc(SCC(=O)Nc2nc(-c3ccccc3)c(-c3ccccc3)o2)n1 yielded a z-score of -0.522. In the case of O=C(Nc1ccc(CN2CCOCC2)cc1)c1cc2ccccn2n1, the z-score is reported as 4.59 (active). O=c1[nH]cnc2c1sc1nc(-c3ccccc3)c3c(c12)CCCC3 was tested, and the z-score was 0.204. Cc1ccc(C)c(NC(=S)c2ccc3ccccc3n2)c1 showed a z-score of 0.103. O=C1c2ccccc2NC(c2cn[nH]c2-c2ccccc2)N1O (stereo unspecified) showed a z-score of -0.0761. COc1cccc(-n2c(SCC(=O)N3CCCC3)nc3c([nH]c4ccccc43)c2=O)c1 showed a z-score of -0.189. Molecule O=c1cc(CN2CCN(CCO)CC2)c2cc3c(cc2o1)CCC3 has a z-score of 0.804. For CCOC(=O)N/N=C(C)/C=C/c1ccco1, the z-score was 0.31. In the case of O=C1Nc2ccccc2/C1=C\c1cccn1-c1ccc(OC(F)(F)F)cc1, the z-score is reported as 2.45. CCN1CCCC1CNC(=O)C(=O)Nc1ccccc1OC (stereo unspecified) was tested, and the z-score was 0.00956. N#Cc1ccccc1NC(=O)COC(=O)CSc1nc2ccccc2o1 showed a z-score of -2.27. Cc1cccc(NC(=O)C2CCCN2S(=O)(=O)c2cccc3cccnc23)c1 (stereo unspecified) gave a z-score of 0.22. O=C(NC(=S)NCc1ccc(-c2nc3ccccc3s2)cc1)c1ccco1 gave a z-score of 2.52. Cc1ccc(-c2ccc(CCC(=O)O)n2C(C)C)cc1 was tested, and the z-score was -0.00219. Molecule N#Cc1cn(-c2ccccc2)nc1-c1ccco1 has a z-score of -0.0798. With CC1CCN(C(=O)Cc2nn(C)c(=O)c3ccccc23)CC1 the z-score was 0.733. For COc1ccccc1NC(=O)c1ccc(S(=O)(=O)N2CCCC2)cc1, the z-score was 3.99 (active). In the case of C=C(C)C1CC=C(C)/C(=N\NC(=S)Nc2ccc(C)cc2)C1 (stereo unspecified), the z-score is reported as 0.799. Molecule CSC1=N/C(=C\c2ccc(F)cc2)C(=O)S1 has a z-score of -0.817. For COc1ccc(CCC(=O)NCc2cnn(C)c2)cc1, the z-score was 3.37 (active). In the case of O=[N+]([O-])c1ccc(N2CCN(S(=O)(=O)c3ccc(Cl)cc3)CC2)cc1NCC1CCCO1 (stereo unspecified), the z-score is reported as -0.211. In the case of COc1ccc(C2C3=C(CC(C)(C)CC3=O)Oc3ncn(Cc4ccccc4)c(=N)c32)cc1 (stereo unspecified), the z-score is reported as 2.84. In the case of COc1ccccc1N1CCc2c(C)nc3c(OC)cccc3c21, the z-score is reported as -0.0829. For CC(=O)Oc1ccc(N(C(C)=O)S(=O)(=O)c2cccs2)c2ccccc12, the z-score was 4.9 (active). CCC/C(=N\NC(=O)c1ccccc1C)c1ccccc1 was tested, and the z-score was -0.166. Molecule CC(=O)c1cc(OC(=O)N2CCOCC2)ccc1OC(=O)N1CCOCC1 has a z-score of -0.376. With O=C(O)c1cc(NS(=O)(=O)c2ccc(N3CCCCC3)c([N+](=O)[O-])c2)cc(C(=O)O)c1 the z-score was -0.105. CCn1c(SCc2nc(-c3ccc(OC)c(OC)c3)no2)nnc1-c1cccs1 showed a z-score of -1.5.
